Key:
Assay in all cases: PBM binding z-score (relative to random genomic background probes); higher = stronger binding; sequences stand for … in GC…GCGATTGACAGCGTAGAATGAAGG
[1] = test system: FXR:RXRa (NR concentration 270 nM, RXRa partner concentration 90 nM)
Procedure, shortened: (§1)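 Custom Agilent 4×180K protein-binding microarrays carried double-stranded probes, each with a 34-nt variable region. These regions held direct-repeat seeds, single-nucleotide variants, half-site ablations and random human genomic background sequences. Ligand-free nuclear receptor dimers were incubated on the arrays for 1 h, antibodies against each partner (one per run) detected binding, and scanned fluorescence was regression-normalized. Binding z-scores take the random background probes as reference.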

[2] = test system: LXRa:RXRa (NR concentration 270 nM, RXRa partner concentration 90 nM)
Procedure, shortened: as §1

[3] = test system: LXRa homodimer (NR concentration 270 nM)
Procedure, shortened: as §1

[4] = test system: LXRb:RXRa (NR concentration 270 nM, RXRa partner concentration 90 nM)
Procedure, shortened: as §1

[5] = test system: LXRb homodimer (NR concentration 270 nM)
Procedure, shortened: as §1

[6] = test system: PPARa:RXRa (NR concentration 270 nM, RXRa partner concentration 90 nM)
Procedure, shortened: as §1

[7] = test system: PPARg:RXRa (NR concentration 180 nM, RXRa partner concentration 90 nM)
Procedure, shortened: as §1

[8] = test system: PPARg:RXRa 270nM:90nM, anti-RXR (NR concentration 270 nM, RXRa partner concentration 90 nM)
Procedure, shortened: as §1

[9] = test system: PPARg:RXRa 30nM:10nM, anti-RXR (NR concentration 30 nM, RXRa partner concentration 10 nM)
Procedure, shortened: as §1

[10] = test system: PPARg:RXRa 90nM:30nM, anti-RXR (NR concentration 90 nM, RXRa partner concentration 30 nM)
Procedure, shortened: as §1

[11] = test system: PPARg:RXRa DBDmut IVT, anti-RXR (DBD mutation: RXRa K156A/R161A, NR concentration 270 nM, RXRa partner concentration 90 nM)
Procedure, shortened: as §1

[12] = test system: PPARg:RXRa IVT, anti-PPARg (NR concentration 270 nM, RXRa partner concentration 90 nM)
Procedure, shortened: as §1

[13] = test system: PPARg DBDmut:RXRa IVT, anti-PPARg (DBD mutation: PPARg1 K132A/R137A, NR concentration 270 nM, RXRa partner concentration 90 nM)
Procedure, shortened: as §1

[14] = test system: PPARg DBDmut IVT, anti-PPARg (DBD mutation: PPARg1 K132A/R137A, NR concentration 270 nM)
Procedure, shortened: as §1

[15] = test system: PPARg homodimer (NR concentration 180 nM)
Procedure, shortened: as §1

[16] = test system: PXR:RXRa (NR concentration 270 nM, RXRa partner concentration 90 nM)
Procedure, shortened: as §1

[17] = test system: PXR homodimer (NR concentration 270 nM)
Procedure, shortened: as §1

[18] = test system: RARa:RXR (NR concentration 270 nM, RXRa partner concentration 90 nM)
Procedure, shortened: as §1

[19] = test system: RARa homodimer (NR concentration 270 nM)
Procedure, shortened: as §1

[20] = test system: RARb:RXRa (NR concentration 270 nM, RXRa partner concentration 90 nM)
Procedure, shortened: as §1

Sequence | PBM binding z-score [1] | PBM binding z-score [2] | PBM binding z-score [3] | PBM binding z-score [4] | PBM binding z-score [5] | PBM binding z-score [6] | PBM binding z-score [7] | PBM binding z-score [8] | PBM binding z-score [9] | PBM binding z-score [10] | PBM binding z-score [11] | PBM binding z-score [12] | PBM binding z-score [13] | PBM binding z-score [14] | PBM binding z-score [15] | PBM binding z-score [16] | PBM binding z-score [17] | PBM binding z-score [18] | PBM binding z-score [19] | PBM binding z-score [20]
TCTTATAGGTAATACAGGTGAAAGTCGGCATCTA | 1.18 | 1.45 | 0.636 | 1.17 | 0.858 | 2.06 | 1.26 | 2.8 | 3.97 | 3.16 | 4.02 | 3.44 | 1.76 | 1.72 | 1.19 | 0.981 | 0.463 | 1.37 | 1.47 | 0.816
ATCGAAAGGTTGAGGTGAGTATAGAGAAAGGGAA | 0.898 | 0.95 | -0.00942 | 0.744 | 0.158 | 1.86 | 0.625 | 0.616 | 0.531 | 0.337 | -0.0233 | 1.04 | 1.15 | 1.07 | 0.793 | 0.751 | 0.241 | 1.37 | 0.673 | 1.79
GCAACTGGGGCATCAGCAGGTTACCATAACTTAA | -0.117 | -0.265 | -0.205 | 1.08 | -0.444 | 1.83 | 2.26 | 1.76 | 0.0895 | 1.1 | 5.86 | 5.15 | -0.129 | 0.0733 | 0.577 | 0.0192 | -0.0956 | 0.138 | -0.393 | 0.963
CCTAATAGTTGACCATAAGGGCAACCGAAGCTCG | 0.919 | 0.486 | 0.29 | 0.606 | 0.214 | 0.827 | 0.664 | 0.43 | 0.117 | 0.37 | -0.0162 | 0.473 | 0.327 | 0.353 | 1.09 | 0.821 | 0.596 | 1.27 | 1.46 | 1.72
CGTCCAAGGTCAACGTCAGTGAAAGAGACTCGAA | 7.13 | 5.39 | 0.128 | 4.19 | 0.597 | 5.64 | 5.37 | 5.51 | 1.61 | 4.17 | 3.75 | 3.71 | 0.344 | -0.9 | 2.39 | 3.66 | 0.793 | 4.09 | 1.2 | 5.37
ACTAGCAGGCCAACTTTGGGTCACTCAAACAAAG | 0.261 | 0.66 | 0.362 | 0.931 | -0.445 | 1.53 | 0.543 | 0.901 | -0.236 | 0.471 | 1.25 | 1.4 | 0.153 | -0.0474 | 0.721 | 0.676 | -0.281 | 1.52 | -0.417 | 1.74
GCGACTGGGGCAAAGCAGGTTACCATTAGGTTGG | 0.209 | -0.0636 | -0.502 | 0.31 | -0.906 | 1.4 | 1.11 | 1.39 | -0.263 | 0.675 | 4.83 | 3.63 | -0.282 | -0.886 | 0.27 | 0.143 | -0.296 | 0.139 | -0.535 | 0.975
